Assay outcomes deposited in PubChem BioAssay by National Center for Advancing Translational Sciences (NCATS).
Compounds with a hit are over-represented: about 5.1% of the library has one in this group of screens.
NPSR antagonist = antagonists of human neuropeptide S receptor cAMP signaling. AID 1461. Q6W5P4. Potency, µM (top dose mostly 38.3 µM), inactives show at the highest dose activity change, negative = inhibition, hits mostly inhibitors. 220,000 tested, 1% active. CHO-NPSR cells, cAMP TR-FRET, antagonist mode; note: potency is the fitted concentration of half-maximal effect; nearly all actives have a fitted effect of over 50% in size
Target sequence (Q6W5P4 whole entry, looked up): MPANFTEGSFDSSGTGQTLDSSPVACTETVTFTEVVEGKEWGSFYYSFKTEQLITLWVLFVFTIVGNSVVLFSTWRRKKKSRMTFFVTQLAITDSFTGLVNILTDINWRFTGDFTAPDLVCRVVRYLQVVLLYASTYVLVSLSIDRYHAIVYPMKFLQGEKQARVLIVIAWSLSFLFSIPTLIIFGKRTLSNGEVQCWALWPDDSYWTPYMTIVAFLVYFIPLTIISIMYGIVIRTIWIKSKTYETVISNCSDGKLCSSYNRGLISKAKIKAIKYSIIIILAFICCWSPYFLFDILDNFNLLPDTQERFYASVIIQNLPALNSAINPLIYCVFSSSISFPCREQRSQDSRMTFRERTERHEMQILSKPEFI
KDM4E inh = JMJD2E (human) inhibition. JMJD2E catalytic domain, FDH-coupled NADH fluorescence (FDH is formaldehyde dehydrogenase). Potency, µM (doses to about 57.1 µM), without a hit: top-dose activity change, negative = inhibition, hits mostly inhibitors. 230,000 tested, 1.6% active; active = well fitted inhibition curve with a large enough effect, not every such curve was filed as active; inconclusive = small, poorly fitted or top-dose-only effect, or another doubt; inactive = no such curve, though single readings can be large or run the other way;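 note: potency is the fitted concentration of half-maximal effect; 0% = wells with enzyme and -100% = buffer wells without enzyme; nearly all actives have a fitted effect of over 50% in size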
Target sequence (B2RXH2 1-337 limits assumed): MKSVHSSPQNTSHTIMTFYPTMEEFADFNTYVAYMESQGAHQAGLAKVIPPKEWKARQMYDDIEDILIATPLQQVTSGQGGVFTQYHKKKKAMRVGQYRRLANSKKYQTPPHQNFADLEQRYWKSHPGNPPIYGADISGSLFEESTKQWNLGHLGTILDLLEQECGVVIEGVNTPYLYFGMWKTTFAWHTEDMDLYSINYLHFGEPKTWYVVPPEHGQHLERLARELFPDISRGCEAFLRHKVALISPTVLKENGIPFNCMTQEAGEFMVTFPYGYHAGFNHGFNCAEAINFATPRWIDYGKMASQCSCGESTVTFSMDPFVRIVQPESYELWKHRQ
Tau fibril ThT = tau fibrillization inhibition (ThT binding) | P10636 | recombinant tau K18 P301L, heparin-induced fibrillization, ThT fluorescence | Potency, µM (titrated, usually from 57.4 µM), for inactives: top-dose activity, negative = inhibition, actives largely listed as inhibitors | 270,000 tested, 2.1% active | AID 1460; note: potency is the fitted concentration of half-maximal effect; nearly all actives have a fitted effect of over 55% in size
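Tau K18 P301L fragment (15 uM unlabeled plus 0.24 uM Alexa 594-labeled) in 100 mM sodium acetate pH 7 with compound, fibrillization induced by 20 uM heparin for 6 hr at 37 C. Thioflavin T (30 uM) added, fluorescence read after 1 hr (ex 450, em 510 nm).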
Tau fluor cs = counter-screen for tau fibril formation inhibitors | tau K18 P301L Alexa594 fluorescence, heparin fibrillization | Potency, µM (highest dose often 57.7 µM), inactives show at the top dose activity change, negative = decrease | 280,000 tested, 0.93% active; note: potency is the fitted concentration of half-maximal effect; nearly all actives have a fitted effect of over 55% in size
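Human tau K18 P301L (15 uM unlabeled, 0.24 uM Alexa 594-labeled) in 100 mM sodium acetate pH 7 with 20 uM heparin, 6 hr at 37 C. ThT 30 uM added, 1 hr ambient; Alexa 594 FP and total fluorescence read at 555/632 nm.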
PNC assembly inh = perinucleolar compartment assembly inhibition; PC3M PTB-GFP, PNC prevalence imaging, 16 h; hits give low values; activity change (PNC), negative = inhibition, % at 10 µM; 140,000 tested, 3.1% active;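 active = readout at or below -70, meaning at least 70% loss of cells showing the perinucleolar compartment, a nuclear body marking cancer cells; inconclusive = readout between -30 and a set limit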;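 note: plate controls were DMSO wells for no effect and camptothecin positive control wells for full effect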
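PC3M cells stably expressing PTB-GFP, 750–1000 cells/well, treated 16 h at 37 °C with compound (23 nl of library stock), in duplicate. After paraformaldehyde fixation and Hoechst stain, imaged at 20x; PNC prevalence scored by image analysis.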
Tau fibril FP = inhibitors of human tau fibril formation | K18 P301L tau heparin fibrillization, Alexa594 FP, 6 h | Potency, µM (top dose mostly 57.7 µM), inactives show at the highest dose activity, negative = inhibition, hits mostly inhibitors | 280,000 tested, 0.39% active | AID 1468; note: potency is the fitted concentration of half-maximal effect; nearly all actives have a fitted effect of over 55% in size
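K18 P301L tau (15 uM unlabeled/0.24 uM Alexa 594-labeled, final) + compound + heparin 20 uM final; 100 mM NaOAc pH 7; 6 hr 37 C; ThT 30 uM final added, 1 hr RT; FP ex 555/em 632 nm.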
The depositor's hits bear a star; [ ] = another dose, or the depositor's remark. Unless noted, calls come from the whole dose curve; as a rule, active = well fitted curve in the direction sought with a large enough effect; inconclusive = small, poorly fitted or top-dose-only effect, or another doubt; inactive = no such curve, though single readings can be large; an effect the other way counts as inactive or inconclusive. Unless noted, % is set by controls: 0 for no effect and ±100 for the full control effect.

What do the screens show for `COc1ccc(S(=O)(=O)NC(CC(=O)N2CCc3ccccc32)c2ccco2)cc1` (stereo unspecified)?
NPSR antagonist: -21.2%[46.1 µM]; KDM4E inh: -1.5%; Tau fibril ThT: -10.2%; Tau fluor cs: -14.7%; PNC assembly inh: -82.0*; Tau fibril FP: 2.6%

How did COc1ccccc1OC(C)C(=O)Nc1cccc(-c2nc3ccccc3o2)c1 (stereo unspecified) do in these assays?
Tau fibril ThT: -19.4%; Tau fluor cs: inconclusive; Tau fibril FP: -1.2%

What do the screens show for `O=C(Nc1ccn(Cc2ccccc2F)n1)c1ccc(COc2ccc(Br)cc2)cc1`?
NPSR antagonist: -14.2%[46.1 µM]; KDM4E inh: -5.4%; Tau fibril ThT: 5.9%; Tau fluor cs: 0.6%; PNC assembly inh: -108.4*; Tau fibril FP: 5.5%

How did COC(=O)c1ccc([C@H]2Nc3ccc(S(=O)(=O)Nc4ccc(F)cc4)cc3[C@H]3C=CC[C@H]32)cc1 do in these assays?
Tau fibril ThT: inconclusive; Tau fluor cs: inconclusive; Tau fibril FP: -4.7%

What do the screens show for `CCOC(=O)Cc1csc(NC(=O)c2ccc(Br)o2)n1`?
NPSR antagonist: -11.9%[46.1 µM]; KDM4E inh: 0.2%; Tau fibril ThT: -19.4%; Tau fluor cs: -3.9%; PNC assembly inh: inconclusive; Tau fibril FP: 1.4%

Results for O=C(Nc1cccc(-c2csc(Nc3ccc(Cl)cc3)n2)c1)c1cccc(C(F)(F)F)c1 ?
NPSR antagonist: -59.2%; KDM4E inh: -10.3%; Tau fibril ThT: 12.6µM*; Tau fluor cs: 7.94µM*[quencher]; Tau fibril FP: -3.1%

What do the screens show for `O=C1c2ccccc2C2=Nc3ccccc3SC(c3cccc(F)c3)C12` (stereo unspecified)?
NPSR antagonist: inconclusive; KDM4E inh: 2.5%; Tau fibril ThT: 12.6µM*; Tau fluor cs: 12.6µM*[quencher]; PNC assembly inh: inconclusive; Tau fibril FP: inconclusive

What do the screens show for `Cc1ccc(NC(=O)CSc2nnc(-c3cccnc3)n2-c2ccc(C)cc2)cc1`?
NPSR antagonist: -10.6%[46.1 µM]; KDM4E inh: -7.3%; Tau fibril ThT: 0.4%; Tau fluor cs: 2.6%; PNC assembly inh: 4.1; Tau fibril FP: 10.9%

How did CCCCNC(=O)CSc1nnc(-c2ccc(S(=O)(=O)N3CCCC3)cc2)n1C do in these assays?
NPSR antagonist: -10.3%[46.1 µM]; KDM4E inh: inconclusive; Tau fibril ThT: 2.5%; Tau fluor cs: 3.1%; PNC assembly inh: -100.0*; Tau fibril FP: -1.9%

How did CCc1ccc(-n2c(N3CCN(c4ccc(F)cc4)CC3)nc3ccccc3c2=O)cc1 do in these assays?
Tau fibril ThT: -7.8%; Tau fluor cs: -14.8%; Tau fibril FP: 3.6%

How did COc1ccc(CNC(=O)c2cccs2)cc1 do in these assays?
NPSR antagonist: -6.3%[46.1 µM]; KDM4E inh: -6.2%; Tau fibril ThT: -6.9%; Tau fluor cs: -1.9%; PNC assembly inh: -100.0*; Tau fibril FP: 9.0%

Results for CCNc1ccc(N=Nc2c(C)n(C)n(-c3ccccc3)c2=O)cc1 ?
NPSR antagonist: -16.5%; KDM4E inh: -0.9%; Tau fibril ThT: 15.8µM*; Tau fluor cs: -11.5%; Tau fibril FP: 2.6%

What do the screens show for `COc1ccc(CCNC(=O)c2ccc3nc(-c4ccco4)c(-c4ccco4)nc3c2)cc1OC`?
NPSR antagonist: inconclusive; KDM4E inh: 12.6µM*; Tau fibril ThT: 6.31µM*; Tau fluor cs: 12.6µM*[quencher]; PNC assembly inh: 18.1; Tau fibril FP: inconclusive

How did CC(=O)Nc1ccc(Nc2nc3ccc(C)cc3n3nnnc23)cc1 do in these assays?
Tau fibril ThT: inconclusive; Tau fluor cs: inconclusive; Tau fibril FP: 16.8%

How did CCc1ccccc1-n1nnc(-c2nsc(NC(=O)c3ccc(C)c(C)c3)n2)c1C do in these assays?
Tau fibril ThT: 5.5%; Tau fluor cs: -10.8%; Tau fibril FP: inconclusive

What do the screens show for `CCOc1ccc(NC(=O)c2cc(Cl)nc3ccccc23)cc1`?
NPSR antagonist: -2.7%; KDM4E inh: -7.1%; Tau fibril ThT: -14.9%; Tau fluor cs: -16.6%; Tau fibril FP: -5.9%

What do the screens show for `O=c1c(-c2ccnn2-c2ccc(F)cc2)cnc2n1CCS2`?
NPSR antagonist: -3.4%[46.1 µM]; KDM4E inh: -7.8%; Tau fibril ThT: -11.2%; Tau fluor cs: -5.3%; PNC assembly inh: -27.7; Tau fibril FP: 0.1%

What do the screens show for `COc1ccc(/C=N/Nc2nc3ccccc3o2)cc1O`?
NPSR antagonist: -18.0%[46.1 µM]; KDM4E inh: -4.4%; Tau fibril ThT: inconclusive; Tau fluor cs: inconclusive; PNC assembly inh: 8.8; Tau fibril FP: inconclusive

What do the screens show for `COc1ccc2c(c1)NC1(O)c3ccccc3C(=O)C21O` (stereo unspecified)?
NPSR antagonist: 6.3%[46.1 µM]; KDM4E inh: -2.0%; Tau fibril ThT: -9.7%; Tau fluor cs: -1.5%; PNC assembly inh: 18.6; Tau fibril FP: 2.5%

Results for CCOC(=O)C1=C(c2ccccc2)N=c2s/c(=C\c3cccc(O)c3)c(=O)n2C1c1cccs1 (stereo unspecified) ?
NPSR antagonist: inconclusive; KDM4E inh: -27.2%; Tau fibril ThT: inconclusive; Tau fluor cs: inconclusive; PNC assembly inh: 10.1; Tau fibril FP: 12.6µM*

What do the screens show for `COc1cccc(CNC(=O)c2ccc3c(c2)nc2n3CCOC2)c1OC`?
Tau fibril ThT: 3.4%; Tau fluor cs: 5.2%; Tau fibril FP: 0.7%

Results for CCOc1ccccc1C(=O)NC1(C(F)(F)F)C(=O)Nc2c1c(=O)[nH]c(=O)n2-c1ccccc1 (stereo unspecified) ?
Tau fibril ThT: -5.8%; Tau fluor cs: -6.0%; Tau fibril FP: inconclusive

Results for COc1ccc(Br)cc1CNC(=O)CCc1cn(Cc2ccc(C)cc2)c2ccccc12 ?
Tau fibril ThT: -11.1%; Tau fluor cs: -23.0%; Tau fibril FP: -1.6%

Results for O=C(N/N=C/c1c[nH]c2ccccc12)c1cc(-c2ccccc2)n[nH]1 ?
NPSR antagonist: -18.6%; KDM4E inh: -28.6%; Tau fibril ThT: inconclusive; Tau fluor cs: 25.1µM*[quencher]; PNC assembly inh: -25.6; Tau fibril FP: 14.7%

What do the screens show for `Cc1ccc(S(=O)(=O)N(C)Cc2cc3ccccc3[nH]c2=O)cc1`?
NPSR antagonist: -20.3%[46.1 µM]; KDM4E inh: inconclusive; Tau fibril ThT: -2.3%; Tau fluor cs: -11.5%; PNC assembly inh: -98.7*; Tau fibril FP: -6.4%

How did CN1CCCC1CCNS(=O)(=O)c1ccc(Br)cc1 (stereo unspecified) do in these assays?
NPSR antagonist: 16.2%; KDM4E inh: -3.6%; Tau fibril ThT: -5.3%; Tau fluor cs: -1.0%; PNC assembly inh: -109.2*; Tau fibril FP: -3.2%

What do the screens show for `CCOC(=O)CS(=O)(=O)c1nc(-c2ccccc2)cc(C(F)(F)F)n1`?
NPSR antagonist: 10µM*; KDM4E inh: -13.9%; Tau fibril ThT: inconclusive; Tau fluor cs: 2.4%; PNC assembly inh: inconclusive; Tau fibril FP: inconclusive
